Compound activity: PubChem, several laboratories
SSB-PriA inh: K. pneumoniae PriA-SSBct interaction inhibition; AlphaScreen SSBct-PriA binding, biotinylated peptide; inhibition, % at 33 µM; 430,000 compounds, 0.6% hits; in the data active means inhibition mostly above about 37%, no sharp cut-off; inactive means mostly below about 20%;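 further: plate controls were negative control peptide for no effect and reference peptide for full effect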
Rv3671c protease: Rv3671c (M. tuberculosis) protease inhibition; inhibition, % at 5.96 µM; 320,000 compounds, 0.048% hits; in the data active means inhibition above about 38%;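 further: extracellular domain of Rv3671c used as enzyme; 0% = enzyme with DMSO and 100% = no enzyme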
Mtb betalactam: beta-lactam sensitization of Mtb H37Rv. M. tuberculosis H37Rv growth with meropenem, percent inhibition. 330,000 compounds, 0.27% hits. inhibition, % at 25 µM; call rule not given here;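 further: growth measured after seven days incubation then overnight dye step; 0% = bacteria only wells and 100% = bacteria with antibiotic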
UGM FP inh: Mtb UDP-galactopyranose mutase inhibition; purified UGM, fluorescence polarization probe displacement; P9WIQ1; inhibition, % at 10 µM; AID 504406; 320,000 compounds, 0.06% hits; in the data active means inhibition above about 10%, passing the limit was not always enough
Target sequence (P9WIQ1 whole entry, looked up): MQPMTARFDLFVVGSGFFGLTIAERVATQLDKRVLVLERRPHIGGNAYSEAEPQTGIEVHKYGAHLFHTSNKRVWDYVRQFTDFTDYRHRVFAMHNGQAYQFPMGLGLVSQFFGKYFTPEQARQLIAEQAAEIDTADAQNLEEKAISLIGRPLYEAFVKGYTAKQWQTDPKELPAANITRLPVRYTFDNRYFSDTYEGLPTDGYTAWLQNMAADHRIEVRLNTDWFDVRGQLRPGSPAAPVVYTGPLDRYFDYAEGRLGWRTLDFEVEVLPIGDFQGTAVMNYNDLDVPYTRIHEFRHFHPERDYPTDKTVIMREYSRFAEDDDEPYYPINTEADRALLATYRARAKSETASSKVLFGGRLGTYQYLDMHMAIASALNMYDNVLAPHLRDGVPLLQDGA
Mtb FBA inh: inhibits M. tuberculosis FBA enzyme; P9WQA3; purified M. tuberculosis FBA, fluorescence read-out; inhibition, % at 1 µM; 360,000 compounds, 2.3% hits; AID 588726;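 further: 0% = vehicle and 100% = reference inhibitor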
GDH-TPI counter-1: inhibits GDH-TPI coupling enzymes, artifact for Mtb FBA screen; GDH-TPI coupled enzyme counterscreen, NADH absorbance; 360,000 compounds, 1.2% hits; inhibition, % at 4.8 µM; in the data active means inhibition above about 30%;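 further: 0% = DMSO wells and 100% = wells lacking the enzyme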
Mtb FBA inh conf: confirmation of M. tuberculosis fructose-bisphosphate aldolase inhibitors | shares compounds with Mtb FBA inh | purified M. tuberculosis FBA, fluorescence read-out | inhibition, % at 1 µM | 5,600 compounds, 78% hits | AID 651616;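 further: 0% = vehicle wells and 100% = reference inhibitor wells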
GDH-TPI counter-2: counter-screen for M. tuberculosis FBA inhibitors: GDH-TPI coupled enzyme inhibition; shares compounds with Mtb FBA inh; GDH-TPI coupled enzyme counterscreen, fluorescence; inhibition, % at 1 µM; 5,600 compounds, 81% hits; AID 652141; in the data active means inhibition above about 10%
GDH-TPI dose: inhibits GDH-TPI coupling enzymes in dose response | shares compounds with Mtb FBA inh | GDH-TPI coupled enzyme assay, fluorescence, artifact counterscreen | IC50, µM | 170 compounds, 79% hits | AID 652145; call rule not given here
Starred values were filed as active, the others as inactive; . = no result shown; + = active, no number. An excerpt weighted towards active compounds, which were near 3.2% of everything screened. Unless noted, no stated cut-off is given here; in the data, active means inhibition above about 27%; inactive means the rest.

SMILES | SSB-PriA inh | Rv3671c protease | Mtb betalactam | UGM FP inh | Mtb FBA inh | GDH-TPI counter-1 | Mtb FBA inh conf | GDH-TPI counter-2 | others
O=C1c2ccccc2NC(c2ccccc2)N1Cc1ccccc1 (stereo not drawn) | -32 | 4 | -8 | 4 | 63* | -8 | 39* | 15*
CNC(=O)N(O)C1N(N=Cc2ccc(N(C)C)cc2)C(=S)SC1(C)C (stereo not drawn) | 5 | . | . | . | . | . | . | .
CC1(C)SC(=S)N(N=Cc2ccc(O)cc2)C1N(O)C(=O)Nc1ccc([N+](=O)[O-])cc1 (stereo not drawn) | 28 | . | . | . | . | . | . | .
CCn1cc(C(=O)NCc2ccncc2)c(=O)c2cc(F)c(N3CCN(C(=O)c4ccco4)CC3)cc21 | 9 | -8 | 9 | -2 | 42* | 9 | 35* | 22*
COc1cc(-c2nc3ccc(C)cn3c2NCc2ccccc2)ccc1-c1cccc(Cl)c1 | 38 | 6 | 26 | 0 | 40* | 9 | 8 | -2
O=S(=O)(c1ccc(Oc2ccccc2Cl)cc1)N1CCc2ncncc2C1 | -8 | . | . | . | . | . | . | .
Cc1nc2oc3c(=O)[nH]cnc3c2c2c1COC(C)(C)C2 | 5 | 3 | -8 | 2 | 44* | 5 | 13 | -5 | GDH-TPI dose=4.8*
COC(=O)c1ccc2[nH]c(C)cc(=O)c2c1 | -2 | -10 | -8 | 1 | 34* | 11 | 95* | 85*
O=C(Nc1ccccc1-c1cn2ccccc2n1)c1ccc(Cn2ccnc2)cc1 | 14 | . | . | . | . | . | . | .
CCOC(=O)NN1C(=O)c2ccccc2NC1c1ccc(OC)cc1OC (stereo not drawn) | -11 | 0 | 5 | -1 | 42* | 3 | 180* | 144*
c1ccc2cc(Oc3ncnc4sccc34)ccc2c1 | -23 | . | . | . | . | . | . | .
COc1ccc(Cl)cc1-c1nc(SCC(=O)NC(C)(C)C)n[nH]1 | -13 | 9 | -1 | 0 | 29* | -8 | 100* | 93*
N#Cc1ccc(/C=C\c2nccc3c2[nH]c2ccccc23)cc1 | -13 | -40 | 22 | 1 | 54* | 8 | 54* | 45*
CS(=O)(=O)c1ccc(N2CCN(c3ccccc3)CC2)c([N+](=O)[O-])c1 | 10 | . | . | . | . | . | . | .
Cc1cc(N2CCN(C)CC2)nc2ccc(NC(=O)CCC(=O)NCCCOC(C)C)cc12 | -6 | 4 | 1 | 0 | 25 | 4 | . | .
Cn1c(=O)n(C)c2cc(C=NNC(N)=S)ccc21 | -11 | . | . | . | . | . | . | .
NC(=NOC(=O)c1ccc(F)cc1)c1nonc1N | -11 | . | . | . | . | . | . | .
O=C(NC(=S)Nc1ccc(CN2CCOCC2)cc1)c1ccc([N+](=O)[O-])cc1 | 0 | 3 | 7 | -2 | 33* | 2 | 5 | -4
CCCCOC(=O)Nc1ccc2c(C)cc(=O)oc2c1 | -14 | -6 | -9 | -2 | 84* | 17 | 7 | 2
CC(C)c1cc(N2CCOCC2)n2c(nc3ccccc32)c1C#N | -15 | . | . | . | . | . | . | .
COc1ccc(F)cc1S(=O)(=O)NCCCn1nc(-c2ccccc2)ccc1=O | -10 | . | . | . | . | . | . | .
CCn1c(C)csc1=NS(=O)(=O)c1ccccc1 | -10 | . | . | . | . | . | . | .
O=C(Nc1ccc2c(c1)nc1n2CCN(Cc2ccccc2)C1)NC1CCCCC1 | 9 | -2 | -5 | -4 | 80* | 8 | 16 | 11*
CN(C)N=C1C(=O)N(CN2CCN(c3ccccc3)CC2)c2ccccc21 | 14 | . | . | . | . | . | . | .
COc1cc2ccc(=O)oc2c2ccoc12 | -17 | -3 | 8 | -4 | 35* | 18 | + | 155*
SMILES | SSB-PriA inh | Rv3671c protease | Mtb betalactam | UGM FP inh | Mtb FBA inh | GDH-TPI counter-1 | Mtb FBA inh conf | GDH-TPI counter-2 | others
Cc1ccc(C=NNC(=O)c2nnn(-c3nonc3N)c2-c2ccccc2)o1 | 7 | . | . | . | . | . | . | .
COc1ccc2nc3oc(C(=O)N4CCC(C(N)=O)CC4)cc3cc2c1 | -23 | -8 | 3 | -1 | 98* | 26 | + | 154*
O=C(CSc1nnc2ccc(-c3ccccn3)nn12)NCc1ccc(F)cc1 | 16 | . | . | . | . | . | . | .
Oc1ccc(CN2CCCCC2)nc1-c1ccccc1 | 3 | -2 | 3 | 0 | 87* | 3 | 16 | 0 | GDH-TPI dose=5.3*
CN(C)CCCNC(=O)c1cccc(-c2cnc3cccnn23)c1 | . | . | . | . | 102* | 5 | + | +
Cc1ccc(-c2nc3cc(C)ccc3o2)cc1 | -26 | -6 | -5 | 1 | -2 | 10 | . | .
CCOc1ccc(-c2cc(C(=O)OC)nc3c2c(=O)n(C)c(=O)n3C)cc1 | -9 | 1 | 2 | 0 | 33* | 9 | 118* | 91*
COc1ccc(OC)c(/C=N/NC(=O)CCc2n[nH]c(=O)[nH]c2=O)c1 | . | -9 | 1 | 1 | 60* | 13 | 119* | 87*
CCOC(=O)C1CCCN(C(=O)CCC(=O)Nc2ccc3nc(N4CCOCC4)cc(C)c3c2)C1 (stereo not drawn) | -16 | -14 | -2 | 1 | 67* | 12 | 89* | 69*
CCOC(=O)C1=C(C)NC2=C(C(=O)CCC2)C1c1cccs1 (stereo not drawn) | -13 | -2 | -14 | -1 | 2 | 20 | . | .
CCn1cc(C2C3=C(CC(C)(C)CC3=O)N(c3ccc(C)cc3)C3=C2C(=O)CC(C)(C)C3)c(C)n1 | -8 | . | . | . | 1 | -1 | . | .
CSc1ccccc1CN1CCC(CNC(=O)c2cc(-c3ccc(F)cc3)nn2C)CC1 | 5 | . | . | . | . | . | . | .
O=C(Cc1ccsc1)NC[C@@](O)(c1cccs1)C1CC1 | -1 | . | . | . | . | . | . | .
CCC1(C)Cc2[nH]c(=O)c(C#N)cc2CO1 (stereo not drawn) | -12 | 3 | -8 | 2 | 69* | 7 | 2 | -1
C=C(C)Cn1c(N2CCCC2)nc2c1c(=O)n(C)c(=O)n2C | -7 | 7 | 2 | 0 | 33* | 3 | 157* | 109*
Cc1cc(OCC(=O)NC(Cc2ccc(Cl)cc2)C(=O)O)c2c(C)c(C)c(=O)oc2c1 (stereo not drawn) | 34 | -1 | 1 | 3 | 60* | 13 | 186* | 143*
CC(C)N(C(=O)[C@H]1C[C@H](CC(=O)NCCN2CCOCC2)C(=O)N2CCc3c([nH]c4cc(-c5ccco5)ccc34)[C@]12C)C(C)C | -4 | . | . | . | 36* | 4 | 150* | 124*
COc1ccc(-c2[nH]c(-c3cccc(OC)c3)nc2SCC(=O)NC2CCCC2)cc1 | 17 | 3 | 72 | -6 | 40* | 9 | 124* | 100*
COc1ccccc1-c1cc(C(=O)NC2CC(=O)N(C3CC3)C2)[nH]n1 (stereo not drawn) | 8 | . | . | . | . | . | . | .
O=C(NN=Cc1ccc(OC(F)F)cc1OC(F)F)NC1CCCCC1 | -15 | . | . | . | . | . | . | .
